# High-throughput results from PubChem BioAssay.
# In the library only some 3.3% were active in any assay of this set; here they are far more common.
# VACV mCherry inh: inhibitors of vaccinia virus infection (mCherry reporter signal) | Vaccinia virus mCherry reporter infection, fluorescence | Potency, µM (doses to about 36.5 µM), usual class: inhibitors | 310,000 tested, 0.63% active | AID 720579; calls by dose curve; tested in A549 cells; further: nearly all actives have a fitted effect of over 35% in size
# HCV inh: inhibitors of hepatitis C virus infection | Huh7.5.1 HCVcc-Cre infection, luciferase reporter, 44 h | Potency, µM (doses to about 41.8 µM), usual class: inhibitors | 340,000 tested, 3.4% active; active means well fitted inhibition curve with a large enough effect; inconclusive means small, poorly fitted or top-dose-only effect, or another doubt; inactive means no such curve, though single readings can be large or run the other way
#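 After 44 h co-culture of compound, cells and HCVcc-Cre (~0.5 moi), substrate is added for 15 min at room temperature and luciferase measured over 15 sec. Cells were seeded at 1,000/well and pre-cultured 4 h.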
# Vaccinia Venus: vaccinia inhibition (Venus reporter). Vaccinia virus Venus reporter expression, fluorescence. Potency, µM (highest dose often 36.5 µM), usual class: inhibitors. 330,000 tested, 0.46% active. AID 720580; calls by dose curve; tested in A549 cells; further: nearly all actives have a fitted effect of over 30% in size
# A number is an active result; - = inactive; ? = inconclusive; . = no result given; ! = not active in a repeat; [ ] = remark or other dose.
SMILES,VACV mCherry inh,HCV inh,Vaccinia Venus
O=C(NCCc1ccccc1)c1ccc(CSc2nc3ccncc3n2Cc2cccc(F)c2)cc1,-,.,?
COC(=O)C1=C(c2cccc(OCc3ccccc3)c2)C[C@@H]2CC[C@H]1N2C(=O)NCc1ccc(F)cc1,-,?,?
CCN(C(=O)CSc1nc(-c2ccc(C(C)C)cc2)no1)c1cccc(C)c1,-,.,-
CC(=O)NC(NC(=S)Nc1ccc(S(N)(=O)=O)cc1)C(Cl)(Cl)Cl (stereo not drawn),.,-,.
COc1cc2c(cc1NC(=O)CCCCCN1C(=O)CCC1=O)oc1ccccc12,.,3.5µM,.
O=C(C1=C[C@@H](c2ccccc2)C[C@@H](OCc2ccc(CO)cc2)O1)N1CCN(Cc2ccc3c(c2)OCO3)CC1,-,11.2µM,?
COC(=O)C1=C(c2ccc(F)cc2OCc2ccccc2)C[C@@H]2CC[C@H]1N2C(=O)NCc1ccc2c(c1)OCO2,-,10µM,?
COc1cc2c3cc1Oc1cc(ccc1O)C[C@@H]1c4c(cc(OC)c(O)c4Oc4ccc(cc4)C[C@H]3N(C)CC2)CCN1C,-,7.9µM!,-
S=C(NCCCc1cnc[nH]1)NCCCN(Cc1ccc(Cl)cc1)c1ccc(-c2ccccc2)cn1,-,.,?
COc1ccccc1/C=c1/[nH]c(=O)/c(=C\c2ccccc2OC)[nH]c1=O,-,.,-
NS(=O)(=O)c1ccc(NC(=O)CSc2nc3c(cnn3-c3ccccn3)c(=O)[nH]2)cc1,-,-,-
CCOc1ccc(CCn2c(-c3ccco3)nc3ccccc3c2=O)cc1OCC,.,7.1µM,.
COc1cc(/C=N/NC(=O)c2c(-c3c(Cl)cccc3Cl)noc2C)ccc1OCC(N)=O,?,-,-
CCn1cc(CNC(=O)c2ccc3nc(Cc4ccc(OC)cc4)oc3c2)cn1,-,10µM,-
CCNc1ccc(C(=O)OCC)cc1NC(=O)c1cccc(S(=O)(=O)N(C)c2ccccc2)c1,-,8.91µM,-
COc1cc2c(cc1NC(=O)CCCN1C(=O)CCC1=O)oc1ccccc12,-,11µM,-
CCCC[C@@H](C=O)NC(=O)[C@H](CC(C)C)NC(=O)[C@H](CC(C)C)NC(C)=O,-,.,-
CN(C)S(=O)(=O)c1cccc(N=C2NN=C(c3ccccc3)CS2)c1,?,35.5µM,?
CC(=O)N1c2ccc(S(=O)(=O)N3CCC(C(=O)Nc4cc(C)cc(C)c4)CC3)cc2CC1C (stereo not drawn),.,-,.
CC1Cc2cc(S(=O)(=O)N3CCC(C(N)=O)CC3)ccc2N1C(=O)C1CC1 (stereo not drawn),.,-,.
CC(=O)c1cccc(NC(=O)C2CCCN(C(=O)c3cnn(-c4ccccc4)c3-n3cccc3)C2)c1 (stereo not drawn),-,.,-
Cc1ccccc1NC(=O)CN1C(=O)NC2(CCc3ccccc32)C1=O (stereo not drawn),.,-,.
COc1cc2c3c(c1OC)Oc1ccc(cc1)C[C@H]1c4c(cc(OC)c(OC)c4Oc4ccc(cc4)C[C@@H]3N(C)CC2)CCN1C,-,?,-
COC(=O)C1=C(c2cccc(OCc3ccccc3)c2)C[C@@H]2CC[C@H]1N2C(=O)NCCCc1ccccc1,-,?,?
CCN(CC)c1ccc(/C=C2\SC(=O)N(C(C)C)C2=O)o1,-,10µM,-
SMILES,VACV mCherry inh,HCV inh,Vaccinia Venus
Cc1cccc(C(=O)Nc2cccc(OCc3cc(=O)n4ccccc4n3)c2)c1,-,.,-
COc1ccccc1C(=O)Nc1c(C(=O)Nc2ccccc2F)oc2ccccc12,-,.,-
C[C@H](NC(=O)c1ccccc1)C(=O)N1CCN(Cc2ccc3c(c2)OCO3)CC1,.,-,.
Cn1c(=O)c2c(ncn2CC(=O)Nc2cccc(Cl)c2Cl)n(C)c1=O,-,.,-
CCn1c2ccccc2c2cc(NC(=O)COC(=O)c3ccccc3O)ccc21,-,11µM,-
CCN(CC)S(=O)(=O)c1ccc(C)c(NC(=S)N2CCN(Cc3ccc4c(c3)OCO4)CC2)c1,-,6.3µM,-
CCN(CC)CC(=O)Nc1sc(C)cc1C(=O)c1ccc(C)cc1,-,?,-
CCN(CC)S(=O)(=O)c1ccc(C)c(NC(=S)N2CCN(C/C=C/c3ccccc3)CC2)c1,?,8.9µM,?
COc1ccc(CNC(=O)c2ccc3c(c2)N(Cc2ccccc2C)C(=O)c2ccccc2S3=O)cc1 (stereo not drawn),-,.,-
COc1ccc2nc(C)c3c(c2c1)OC(C(C)(Cl)Br)C3 (stereo not drawn),-,-,-
COc1ccc(OC)c(-c2csc(N(C)C(=O)c3ccco3)n2)c1,.,-,.
CN(c1ccccc1)S(=O)(=O)c1cccc(C(=O)Nc2ccc(N3CCOCC3)cc2)c1,-,10µM,-
Cc1ccc(-n2nc3cc(C)c(NC(=O)COc4ccccc4)cc3n2)cc1,-,.,-
CN(C)S(=O)(=O)c1cccc(C(=O)Nc2ccc(N3CCOCC3)cc2)c1,-,?,-
CNc1ncnc2c1ncn2[C@H]1CN(Cc2ccc(Cl)cc2)C[C@@H](CO)O1,-,.,-
O=C(CNC(=O)OCc1ccccc1)Nc1ccc(Br)cc1C(=O)c1ccccc1Cl,-,8.91µM,-
CCn1c2ccccc2c2cc(NC(=O)COc3ccccc3)ccc21,-,?,?
Cc1cc(N2CCN(C)CC2)n2nc(-c3ccc(Cl)cc3)nc2n1,7.9µM,-,?
CCOc1ccc(NC(=O)C2CCN(S(=O)(=O)c3ccc4c(c3)CC(C)N4C(C)=O)CC2)cc1 (stereo not drawn),-,?,-
N#Cc1c(Nc2ccccc2)sc(C(=O)c2ccccc2)c1N,.,?,-
Nc1nc(COC(=O)CCC(=O)c2ccccc2)nc(Nc2ccccc2)n1,-,-,-
O=C(O)c1ccccc1OP(=O)(O)O,-,.,-
COC1=C(C)C(=O)c2c(c(COC(N)=O)c3n2C[C@@H]2[C@@H]3N2C)C1=O (stereo partly drawn),-,.,11µM
COc1ccc(C2=NNC(=Nc3cc(S(=O)(=O)N(C)C)ccc3C)SC2)c(OC)c1,.,12.6µM,.
CCN(CC)S(=O)(=O)c1ccc(N2CCN(CCO)CC2)nc1,-,-,-
Cc1cc(-c2ccc(S(=O)(=O)Nc3cccc(C)c3C)s2)on1,-[7.34 µM],.,-[7.34 µM]
CC1CCCCN1C(=O)c1cc2nc(-c3ccccc3)cc(-c3ccccc3)n2n1 (stereo not drawn),?,11.2µM,?
Cc1ccc(S(=O)(=O)N2CCN(c3cccc(C)c3)CC2)cc1,.,-,.
COc1ccc(NC(=O)CCCN2C(=O)CCC2=O)cc1Cl,.,-,-
O=C(c1cc2nc(-c3ccc(F)cc3)cc(C(F)(F)F)n2n1)N1CCCCC1c1cccnc1 (stereo not drawn),?,7.94µM,?
